Source: PubChem (NMMLSC)
Rows were chosen to be rich in hits. Some 2.9% of all compounds tested hit in one or more screens of this group.
MEKK2wt PB1 HTS: raises or lowers MEK5 binding to wildtype human MEKK2 PB1 domain | Q9Y2U5 | bead flow cytometry, Alexa488-MEK5 binding to MEKK2 WT; actives lie on both sides | binding response (% of control), % at 10 µM | hit rate 1.1% among 290,000; in the data active = binding response below about 67% or above about 130%
Beta2AR agonist: agonists of human beta-2 adrenergic receptor inducing internalization | response, % (concentration not given with the values) | AID 504454 | hit rate 0.43% among 340,000 | Am2.2-beta2AR cells, FAP receptor internalization, flow cytometry;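 active = response above a set limit, near 3 SD of response in nonfluorescent compounds, cut at about 42% in these data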
Target sequence (P07550 whole entry, looked up): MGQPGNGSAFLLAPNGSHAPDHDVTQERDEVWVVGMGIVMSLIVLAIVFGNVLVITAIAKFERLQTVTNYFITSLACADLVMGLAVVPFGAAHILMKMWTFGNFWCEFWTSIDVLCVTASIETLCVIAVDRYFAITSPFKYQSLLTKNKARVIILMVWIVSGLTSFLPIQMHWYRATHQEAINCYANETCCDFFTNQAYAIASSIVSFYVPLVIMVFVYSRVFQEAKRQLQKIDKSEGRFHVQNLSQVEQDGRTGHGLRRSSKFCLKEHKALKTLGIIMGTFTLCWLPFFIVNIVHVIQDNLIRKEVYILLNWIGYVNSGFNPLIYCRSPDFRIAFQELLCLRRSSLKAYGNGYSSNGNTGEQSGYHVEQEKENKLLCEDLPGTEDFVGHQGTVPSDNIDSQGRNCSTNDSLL
MEKK2mut PB1 HTS: signal of MEK5 binding to mutant human MEKK2 PB1 domain. bead flow cytometry, Alexa488-MEK5 binding to MEKK2 mutant. percent response, % at 10 µM. hit rate 0.35% among 290,000. AID 1530; in the data active = percent response above about 24%, passing the limit was not always enough
MEKK3 PB1 HTS: MEKK3-MEK5 PB1 interaction, increase or decrease; Q99759; bead-based flow cytometry, Alexa488-MEK5 binding to MEKK3; actives lie on both sides; 0 = blocked by unlabeled MEK5, 100 = vehicle; binding response (% of control), % at 10 µM; hit rate 1.4% among 290,000;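 active = binding response more than 3 SD above or below the average of its plate-row segment, actives on both sides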;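 note: Alexa488 bead fluorescence after subtracting the streptavidin-only scavenger bead signal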
GRK2 inh: blocks RNA aptamer binding to human GRK2; bead flow cytometry, FAM-aptamer displacement from GRK2; hit rate 0.59% among 330,000; inhibition of aptamer binding, % at 10 µM;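 active = inhibition of aptamer binding above 40%, roughly 3 SD of noise, on plates passing a quality check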;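 note: median bead fluorescence of bound FAM aptamer so fluorescent compounds give negative values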
MEKK2wt confirm: raises or lowers MEK5 binding to wildtype human MEKK2, retest | shares compounds with MEKK3 PB1 HTS | bead flow cytometry, Alexa488-MEK5 binding to MEKK2 WT; actives lie on both sides | binding response (% of control), % at 10 µM | hit rate 2.4% among 5,900 | AID 1892; in the data active = binding response below about 16% or above about 210%; inactive = in between
MEKK2mut-MEK5: signal of MEK5 binding to mutant human MEKK2, retest; percent response, % at 10 µM; AID 1893; bead flow cytometry, Alexa488-MEK5 binding to MEKK2 mutant; shares compounds with MEKK3 PB1 HTS; hit rate 2% among 5,900; in the data active = percent response mostly above about 71%, no sharp cut-off; inactive = mostly below about 38%;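 note: higher means compound restores mutant binding toward wildtype level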
MEKK3 confirm: confirmation of inhibitors of MEK5 binding to human MEKK3 | shares compounds with MEKK3 PB1 HTS | bead flow cytometry, Alexa488-MEK5 binding to MEKK3; stronger effect = lower value | binding response (% of control), % at 10 µM | hit rate 1.8% among 5,900 | AID 1894;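 active = binding response below 72% of control, or above a set upper limit, though filed actives all read lower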
Of the large screens only hits and unclear results are named; the others gave an inactive call (follow-up assays come after a bar, where shown); [ ] = remark or other dose.

CCN(CC)S(=O)(=O)c1ccc(NC(=O)Nc2cccc(C(F)(F)F)c2)cc1	MEKK2wt PB1 HTS 144.0 | MEKK2wt confirm inactive | MEKK2mut-MEK5 inactive | MEKK3 confirm inactive
O=C1NC[C@H](c2ccccc2)N(CCc2cccc(F)c2)C1=O	MEKK3 PB1 HTS 79.0[inhibitor] | MEKK2wt confirm inactive | MEKK2mut-MEK5 inactive | MEKK3 confirm inactive
CC1CCCCN1C(=O)CNCc1ccc(F)cc1 (configuration not stated)	none (no result: Beta2AR agonist)
O=c1oc2ccccc2c(O)c1C=Nc1cccnc1	none
CCN(CC)Cc1cc(C(=O)O)c(C)o1	none
CCN(CC)CC#CCC(O)(c1ccccc1)C1CCCC1 (configuration not stated)	MEKK2wt PB1 HTS 46[inhibitor] | MEKK2wt confirm inactive | MEKK2mut-MEK5 inactive | MEKK3 confirm inactive
O=C(/C(=N\Nc1ccc(Br)cc1)Sc1nnnn1-c1ccccc1)c1ccccc1	MEKK3 PB1 HTS 130.0 | MEKK2wt confirm inactive | MEKK2mut-MEK5 inactive | MEKK3 confirm inactive
CSc1nnc2ccc(-c3ccccn3)nn12	MEKK3 PB1 HTS 64[inhibitor] | MEKK2wt confirm inactive | MEKK2mut-MEK5 inactive | MEKK3 confirm inactive
CCN1CCCC1CNc1ncnc2c1[nH]c1ccc(Cl)cc12 (configuration not stated)	MEKK2mut PB1 HTS 35 | MEKK2wt confirm inactive | MEKK2mut-MEK5 inactive | MEKK3 confirm inactive
Cn1nc(C(=O)OCC(=O)Nc2ccccc2[N+](=O)[O-])c2ccccc2c1=O	none (no result: MEKK2wt PB1 HTS, MEKK2mut PB1 HTS, MEKK3 PB1 HTS)
COCCNC(=O)C(=O)NCC1OCCN1S(=O)(=O)c1ccc2c(c1)OCCO2 (configuration not stated)	MEKK3 PB1 HTS 129 | MEKK2wt confirm inactive | MEKK2mut-MEK5 inactive | MEKK3 confirm inactive
O=C(Nc1ccc2c(c1)OCO2)C(c1ccc(Cl)cc1)N1CCC2(CC1)OCCO2 (configuration not stated)	none
OCCC1CN(CCCn2cccn2)CCN1C1CCCCC1 (configuration not stated)	none (no result: GRK2 inh)
CC1(C)CC(=O)C([N+](=O)[O-])=C(NCCCC(=O)O)C1	MEKK3 PB1 HTS 64.0[inhibitor] | MEKK2wt confirm inactive | MEKK2mut-MEK5 inactive | MEKK3 confirm inactive
O=[N+]([O-])c1ccc(C[n+]2cccc3ccccc32)cc1	MEKK2mut PB1 HTS 98.0 | MEKK2wt confirm inactive | MEKK2mut-MEK5 inactive | MEKK3 confirm inactive
CCC(/C=C1\Sc2ccc(OC)cc2N1CCO)=C\c1sc2ccc(OC)cc2[n+]1CCO	MEKK2wt PB1 HTS 1.0[inhibitor], MEKK3 PB1 HTS 36[inhibitor], GRK2 inh 100 | MEKK2wt confirm 1.0[inhibitor] | MEKK2mut-MEK5 inactive | MEKK3 confirm 39
Cc1cc(N/N=C/c2ccc(Cl)cc2)nc(NCc2ccccc2)n1	MEKK2wt PB1 HTS 186.0, MEKK2mut PB1 HTS 54.0 (no result: GRK2 inh) | MEKK2wt confirm inactive | MEKK2mut-MEK5 inactive | MEKK3 confirm inactive
CCc1cc(=O)oc2cc(OCC(=O)NC3CC(C)(C)NC(C)(C)C3)ccc12	none
Cn1c(=O)c([N+](=O)[O-])c(NCCc2ccccc2)c2ccccc21	MEKK3 PB1 HTS 129 | MEKK2wt confirm inactive | MEKK2mut-MEK5 inactive | MEKK3 confirm inactive
S=C(NCCc1cccc(Cl)c1)NC1CCCCC1	none
CNS(=O)(=O)c1ccc(C(=O)NCC(=O)NC(C)c2cccs2)cc1 (configuration not stated)	none (no result: MEKK2wt PB1 HTS, MEKK2mut PB1 HTS, MEKK3 PB1 HTS)
CC1CCCC(NC(=O)COC(=O)c2ccc3ncsc3c2)C1C (configuration not stated)	none (no result: MEKK2wt PB1 HTS, MEKK2mut PB1 HTS, MEKK3 PB1 HTS)
COc1ccc2[nH]c3c(=O)n(N)c(C)nc3c2c1	MEKK3 PB1 HTS 136.0 | MEKK2wt confirm inactive | MEKK2mut-MEK5 inactive | MEKK3 confirm inactive
COc1cccc(CN(C)S(=O)(=O)c2ccccc2Br)c1	none (no result: MEKK2wt PB1 HTS, MEKK2mut PB1 HTS, MEKK3 PB1 HTS)
Cc1ccc(NC(=O)c2ccc(NCCCN3CCC(C)CC3)c([N+](=O)[O-])c2)cc1F	MEKK2wt PB1 HTS 158.0 | MEKK2wt confirm inactive | MEKK2mut-MEK5 inactive | MEKK3 confirm inactive
Clc1ccc(/C=N/Nc2ccccn2)cc1	MEKK3 PB1 HTS 128.0 | MEKK2wt confirm inactive | MEKK2mut-MEK5 inactive | MEKK3 confirm inactive
CCN(CC)CCNC(C(=O)Nc1cc(C(F)(F)F)ccc1Cl)c1ccccc1 (configuration not stated)	MEKK3 PB1 HTS 143 | MEKK2wt confirm inactive | MEKK2mut-MEK5 inactive | MEKK3 confirm inactive
Cc1c(NC(=O)Nc2ccc(C#N)cc2)c(=O)n(-c2ccccc2)n1C	none
CC(C(=O)NC(=O)NC1CCCCC1)N1CCN(c2ccc(O)cc2)CC1 (configuration not stated)	none (no result: MEKK2wt PB1 HTS, MEKK2mut PB1 HTS, MEKK3 PB1 HTS)
CCCn1c(C)cc(C(=O)CSc2nc3nc(C)cc(C)n3n2)c1C	MEKK3 PB1 HTS 135.0 | MEKK2wt confirm inactive | MEKK2mut-MEK5 inactive | MEKK3 confirm inactive
N#Cc1ccc(N[C@@H]2CCN3C(=O)c4ccccc4[C@@H]3C[C@H]2O)cc1	none (no result: MEKK2wt PB1 HTS, MEKK2mut PB1 HTS, MEKK3 PB1 HTS)
O=C(COc1ccccc1)NCc1nnc2c3ccccc3c(-c3ccccc3)nn12	MEKK3 PB1 HTS 149.0 | MEKK2wt confirm inactive | MEKK2mut-MEK5 inactive | MEKK3 confirm inactive
S=C1NCN(Cc2ccco2)CN1Cc1ccco1	none
COc1cc2oc(-c3ccc(O)cc3)cc(=O)c2c(O)c1OC	none
CCCCCCCCCCCCCC(=O)NO	none (no result: MEKK2wt PB1 HTS, MEKK2mut PB1 HTS, MEKK3 PB1 HTS, GRK2 inh)
CCCN1CCc2c(sc(NC(=O)Cc3ccc(F)cc3)c2C(N)=O)C1	none
O=C(O)c1ccc(C(=O)c2cc([N+](=O)[O-])cc([N+](=O)[O-])c2)cc1	none (no result: MEKK2wt PB1 HTS, MEKK2mut PB1 HTS, MEKK3 PB1 HTS, GRK2 inh)
COC(C(=O)NC(C(C)C)C(C)C)c1ccccc1 (configuration not stated)	none
CNC(C)C#Cc1ccc2sc3cccc(OC)c3c(=O)c2c1 (configuration not stated)	none
COC(=O)c1cccc(NC(=O)CSc2nncn2-c2ccccn2)c1	none
O=C(CNc1ccccc1)N/N=C/c1ccc([N+](=O)[O-])cc1	MEKK3 PB1 HTS 134 | MEKK2wt confirm inactive | MEKK2mut-MEK5 inactive | MEKK3 confirm inactive
N/C(=N\N=C/c1ccc(Br)cc1)N/N=C\c1ccc(Br)cc1	MEKK2wt PB1 HTS 215, MEKK2mut PB1 HTS 102 | MEKK2wt confirm inactive | MEKK2mut-MEK5 inactive | MEKK3 confirm inactive
Cc1ccc(SCc2nc3ccccc3n2CC(=O)Nc2ccc(Cl)cc2)cc1	MEKK2wt PB1 HTS 136, MEKK2mut PB1 HTS 26 | MEKK2wt confirm inactive | MEKK2mut-MEK5 inactive | MEKK3 confirm inactive
Cc1ccc2nc(/N=C(\N)NC(=O)NC3CCCCC3)nc(C)c2c1	MEKK2wt PB1 HTS 141 | MEKK2wt confirm inactive | MEKK2mut-MEK5 inactive | MEKK3 confirm inactive
